This is an account of results in PubChem BioAssay.

Structures are written as SMILES. Results filed as inconclusive are left out. Active and inactive are the calls of the source.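 How the source made its calls, unless noted: active means efflux inhibition above 0.42, the validation set average plus 4 SD; inconclusive means no clear call, values can overlap the other calls; inactive means the rest.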

Test [1] is described as follows: rapamycin-like changes in RPL19A-GFP expression – cell-based, S. cerevisiae, multiplex flow cytometry, primary screen (AID 1862; in the data active means percent of DMSO control GFP below about 86%;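 further: lower values mimic rapamycin by blocking the RPL19A rise seen in DMSO cells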). Particulars: S. cerevisiae RPL19A-GFP strain, flow cytometry fluorescence, 3 h; at 10 µM; stronger effect = lower value.
The nature of test [2]: TOR pathway GLN3 branch reporter MEP2-GFP changes – S. cerevisiae, multiplex flow cytometry, primary screen (AID 1867;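 active means GFP response, as percent of the DMSO control, above the screen-wide mean plus 3 SD, about 139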;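 further: median GFP channel fluorescence of barcode-gated MEP2-GFP cells measured by flow cytometry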). The conditions noted are these: S. cerevisiae MEP2-GFP strain, 3 h, at 10 µM, stronger effect = higher value, 100% means same as DMSO wells.
Test [3] can be described thus: TOR pathway RTG branch CIT2 reporter changes – S. cerevisiae, GFP fusion, multiplex flow cytometry, primary screen (AID 1870;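 active means percent response above a set limit, the screen-wide mean plus 3 SD, cut at about 130% in these data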;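 further: barcoded CIT2-GFP strain pooled with four other GFP strains with rapamycin as positive control; median GFP fluorescence per well over plate mean of DMSO wells so 100% = DMSO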). Particulars: S. cerevisiae CIT2-GFP expression, 3 h, at 10 µM, stronger effect = higher value. On the technique in general: A flow cytometer gives signals particle by particle.
The nature of test [4]: TOR pathway LAP4-GFP level changes – S. cerevisiae, multiplex flow cytometry, primary screen (AID 1873;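 active means GFP signal, as percent of the solvent control, above the screen mean plus 3 SD, about 149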). The conditions noted are these: S. cerevisiae LAP4-GFP expression, 3 h, at 10 µM, stronger effect = higher value.
Test [5] in a line: yeast AGP1-GFP level changes, GLN3 branch – cell-based, multiplex flow cytometry, S. cerevisiae, primary screen (AID 1887;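 active means GFP signal above the screen-wide mean plus 3 SD, that is over about 124.5% of the solvent control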;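 further: AGP1-GFP fusion strain of S. cerevisiae within a five-strain barcoded multiplex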). The conditions noted are these: 3 h, at 10 µM, stronger effect = higher value.
Test [6] can be described thus: reduced mouse 2C T cell binding to pMHC/ICAM-1 vesicles – MLPCN validation set, flow cytometry, LFA-1/ICAM-1 modulator project, pilot screen (AID 2523;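 active means response below a set limit, under 55% cells CD8-positive and vesicle-bound, and CD8 cells' 90th-percentile brightness under 279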;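 on vesicle binding response: mean PE anti-B7-1 fluorescence of CD8+ cells relative to row control; 100% = QL9-loaded vesicles with DMSO vehicle in the same plate row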). Particulars: 2C mouse CD8+ T cells, at 7 µM, stronger effect = lower value; double positive events: measured here: CD8+/vesicle+ event percentage.
Test [7] has as its target Integrin beta-1 (Homo sapiens) + Integrin alpha-4 (Homo sapiens) (UniProt P13612+P05556). As to the kind of experiment: alpha4beta1 integrin LIBS antibody binding reduction – U937 cells, HUTS-21 mAb, flow cytometry, validation set, VLA-4 allosteric modulator project, pilot screen (AID 2674;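 active means inhibition above 50%, about 3 SD of the validation set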;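 further: antibody binding induced by the VLA-4 ligand LDV present at three times its Kd; 0% = LDV ligand with antibody and no compound and 100% = antibody without LDV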). Particulars: HUTS-21 LIBS mAb binding, at 6.7 µM, stronger effect = higher value, binding induced by LDV ligand.

Test [8] in a line: calorie-restriction mimetic ROS inhibitors, yeast – validation compound set, pilot screen (AID 2706;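 active means superoxide response below 65% of plate, a cut near 3 SD across the whole screen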;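 further: yeast exposed to compound for one week at 30 degrees C before staining; 100% = mean of all compound wells on the same plate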). Particulars: S. cerevisiae aging, superoxide DHE fluorescence; at 10 µM, stronger effect = lower value.
Test [9] concerns the target Beta-adrenergic receptor kinase 1 (Homo sapiens) (UniProt P25098). As to the kind of experiment: GRK2 binders displacing RNA aptamer, biochemical, validation, human GRK2, bead flow cytometry (AID 488806;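 active means aptamer binding inhibition above 30%, about 3 SD of noise from non-fluorescent compounds; inactive means inhibition at or below 30%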). The conditions noted are these: bead-bound GRK2, FAM-aptamer displacement, at 10 µM, stronger effect = higher value.
For test [10], the target named is AP-2 complex subunit beta (Homo sapiens) (UniProt P63010). As to the kind of experiment: beta-arrestin/AP2 interaction blockers – biochemical, validation set, GST-AP2 beads, flow cytometry, pilot screen (AID 504541;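 active means inhibition above 54%, about 3 SD of non-fluorescent compounds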;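 further: AP2 carries R879A mutation and is captured from E. coli lysate; bead-bound FITC arrestin peptide fluorescence measuring arrestin peptide binding to AP2; 0% = DMSO wells and 100% = excess unlabeled arrestin peptide control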). The conditions noted are these: FITC arrestin peptide, at 10 µM, stronger effect = higher value, AP2 beta2 appendage fragment, R879A mutant.
The nature of test [11]: cytosolic pH regulators acting via V-ATPase – S. cerevisiae, pHLuorin, HTS validation (AID 504600; in the data active means response above about 15%;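 further: plate controls were DMSO for no effect and reference compound for full effect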). Particulars: V-ATPase proton transport, at 10 µM, stronger effect = higher value.
In test [12] the test system is anti-desmoglein-3 scFv antibody binding to human DSG3. As to the kind of experiment: blockers of pathogenic pemphigus antibody–desmoglein-3 binding – biochemical, validation compound set, bead-based, flow cytometry, pilot screen (AID 588368;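 active means binding below the plate cutoff, the plate median minus 3 SD, with a reading above zero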;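 further: signal is the median channel fluorescence of bead-bound GFP antibody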). The conditions noted are these: Protein G beads, DSG3-Fc, scFv-GFP binding, at 10 µM, stronger effect = lower value.
Test [13] can be described thus: Nile Red efflux blockade in pump-expressing yeast – validation compound set, multiplex, phenotypic, pilot screen (AID 588506).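 Further: Nile Red retained in cells so higher fluorescence means more efflux inhibition; 0 = negative control wells and 1 = enniatin B 25 µM full block.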 The conditions noted are these: S. cerevisiae pump-expressing triplex, Nile Red efflux flow cytometry; at 10 µM; stronger effect = higher value; the pumps come from Candida albicans.
The target in test [14] is ATP-binding cassette sub-family B member 6 (Homo sapiens) (UniProt Q9NP58). Briefly: blockers of ABCB6-driven porphyrin uptake – K562-ABCB6 cells, flow cytometry, validation set, pilot screen (AID 588550;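 active means inhibition above the screen-wide mean plus 3 SD, about 51%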;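 further: 0% = DMSO wells and 100% = benzethonium chloride 70 µM positive control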). The conditions noted are these: K562-ABCB6 porphyrin accumulation, 1 h, at 10 µM, stronger effect = higher value.
A short description of test [15]: AML differentiation inducers, ER-HoxA9 marrow cells – cell-based, GFP/MAC1 double positive, flow cytometry, validation set, primary screen (AID 588685;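 active means differentiation response of at least 50%, scaled between solvent and reference control, from cells with both markers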;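 further: compound exposure lasts four days before antibody staining and flow analysis; 0% = DMSO wells and 100% = 5 µM fulvestrant positive control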). The conditions noted are these: stronger effect = higher value, normalized: vehicle 0, fulvestrant 100.

ATP-binding cassette sub-family B member 6 (Homo sapiens), sequence (Q9NP58 whole entry, looked up): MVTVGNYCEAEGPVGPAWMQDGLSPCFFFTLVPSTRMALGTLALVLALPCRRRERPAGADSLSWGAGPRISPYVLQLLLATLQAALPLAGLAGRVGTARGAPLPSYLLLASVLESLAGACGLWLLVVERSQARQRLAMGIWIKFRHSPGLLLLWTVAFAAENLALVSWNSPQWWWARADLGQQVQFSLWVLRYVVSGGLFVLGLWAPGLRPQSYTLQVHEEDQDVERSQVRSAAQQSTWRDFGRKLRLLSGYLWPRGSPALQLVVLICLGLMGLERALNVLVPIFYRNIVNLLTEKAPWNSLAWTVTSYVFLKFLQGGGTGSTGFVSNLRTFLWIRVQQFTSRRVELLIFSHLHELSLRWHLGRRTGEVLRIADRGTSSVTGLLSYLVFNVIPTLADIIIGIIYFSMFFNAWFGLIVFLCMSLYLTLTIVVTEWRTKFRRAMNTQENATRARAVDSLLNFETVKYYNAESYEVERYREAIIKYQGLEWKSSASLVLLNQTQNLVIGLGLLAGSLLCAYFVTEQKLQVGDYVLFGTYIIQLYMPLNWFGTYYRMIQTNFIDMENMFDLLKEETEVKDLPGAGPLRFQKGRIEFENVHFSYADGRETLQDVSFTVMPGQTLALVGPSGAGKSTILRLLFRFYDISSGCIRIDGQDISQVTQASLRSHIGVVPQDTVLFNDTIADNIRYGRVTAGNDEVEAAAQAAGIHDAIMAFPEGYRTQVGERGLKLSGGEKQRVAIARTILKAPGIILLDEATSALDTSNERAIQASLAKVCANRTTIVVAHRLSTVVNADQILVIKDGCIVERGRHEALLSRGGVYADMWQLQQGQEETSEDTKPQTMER
Integrin beta-1 (Homo sapiens) + Integrin alpha-4 (Homo sapiens), sequence (P05556 whole entry, looked up): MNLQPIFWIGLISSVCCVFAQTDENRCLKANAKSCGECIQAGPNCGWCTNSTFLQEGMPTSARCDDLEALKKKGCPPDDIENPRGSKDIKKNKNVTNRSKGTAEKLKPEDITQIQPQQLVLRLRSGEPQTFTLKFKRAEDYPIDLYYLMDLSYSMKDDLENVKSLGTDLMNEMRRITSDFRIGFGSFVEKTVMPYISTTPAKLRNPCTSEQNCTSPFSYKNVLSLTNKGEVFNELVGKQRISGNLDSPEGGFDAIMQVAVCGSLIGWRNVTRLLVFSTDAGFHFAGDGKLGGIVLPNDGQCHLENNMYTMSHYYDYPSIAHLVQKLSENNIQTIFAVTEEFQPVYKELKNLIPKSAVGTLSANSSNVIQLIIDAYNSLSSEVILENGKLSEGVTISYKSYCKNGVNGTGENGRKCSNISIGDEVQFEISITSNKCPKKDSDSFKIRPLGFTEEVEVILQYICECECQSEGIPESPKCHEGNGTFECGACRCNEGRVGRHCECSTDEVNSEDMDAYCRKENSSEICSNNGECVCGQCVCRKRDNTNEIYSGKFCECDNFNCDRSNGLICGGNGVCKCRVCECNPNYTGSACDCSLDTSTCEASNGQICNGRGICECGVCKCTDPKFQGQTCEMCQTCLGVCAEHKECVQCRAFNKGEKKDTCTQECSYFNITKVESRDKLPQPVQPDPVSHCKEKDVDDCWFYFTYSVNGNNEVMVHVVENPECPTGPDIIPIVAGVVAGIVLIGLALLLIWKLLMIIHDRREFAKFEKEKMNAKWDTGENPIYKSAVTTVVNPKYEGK
Integrin beta-1 (Homo sapiens) + Integrin alpha-4 (Homo sapiens), sequence (P13612 whole entry, looked up): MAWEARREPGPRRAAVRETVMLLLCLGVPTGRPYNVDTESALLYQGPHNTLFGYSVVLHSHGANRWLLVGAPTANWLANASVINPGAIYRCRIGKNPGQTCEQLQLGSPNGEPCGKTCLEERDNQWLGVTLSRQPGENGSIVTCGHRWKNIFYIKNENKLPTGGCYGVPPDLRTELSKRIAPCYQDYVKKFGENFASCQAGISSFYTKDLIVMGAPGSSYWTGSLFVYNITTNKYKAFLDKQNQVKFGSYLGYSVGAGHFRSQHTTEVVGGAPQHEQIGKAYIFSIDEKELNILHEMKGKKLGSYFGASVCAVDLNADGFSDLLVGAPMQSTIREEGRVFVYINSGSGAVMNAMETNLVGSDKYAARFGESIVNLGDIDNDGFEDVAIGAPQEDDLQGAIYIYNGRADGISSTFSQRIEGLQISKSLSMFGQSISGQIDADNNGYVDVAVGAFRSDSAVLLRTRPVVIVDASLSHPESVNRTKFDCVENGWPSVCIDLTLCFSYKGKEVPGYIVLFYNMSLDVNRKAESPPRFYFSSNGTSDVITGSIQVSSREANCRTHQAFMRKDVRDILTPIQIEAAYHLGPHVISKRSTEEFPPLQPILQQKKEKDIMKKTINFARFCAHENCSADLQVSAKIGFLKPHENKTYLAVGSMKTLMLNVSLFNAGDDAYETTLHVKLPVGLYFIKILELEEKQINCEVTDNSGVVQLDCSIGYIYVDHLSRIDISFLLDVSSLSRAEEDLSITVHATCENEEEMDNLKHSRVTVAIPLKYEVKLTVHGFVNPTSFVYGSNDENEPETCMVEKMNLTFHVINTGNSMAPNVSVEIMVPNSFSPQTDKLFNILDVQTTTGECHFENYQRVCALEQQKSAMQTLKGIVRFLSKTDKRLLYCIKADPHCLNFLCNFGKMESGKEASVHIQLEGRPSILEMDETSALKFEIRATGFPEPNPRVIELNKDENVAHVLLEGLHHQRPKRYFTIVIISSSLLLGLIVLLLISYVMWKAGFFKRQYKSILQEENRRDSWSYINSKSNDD
AP-2 complex subunit beta (Homo sapiens), sequence (P63010 whole entry, looked up, the tested form may be a part, one chain of several): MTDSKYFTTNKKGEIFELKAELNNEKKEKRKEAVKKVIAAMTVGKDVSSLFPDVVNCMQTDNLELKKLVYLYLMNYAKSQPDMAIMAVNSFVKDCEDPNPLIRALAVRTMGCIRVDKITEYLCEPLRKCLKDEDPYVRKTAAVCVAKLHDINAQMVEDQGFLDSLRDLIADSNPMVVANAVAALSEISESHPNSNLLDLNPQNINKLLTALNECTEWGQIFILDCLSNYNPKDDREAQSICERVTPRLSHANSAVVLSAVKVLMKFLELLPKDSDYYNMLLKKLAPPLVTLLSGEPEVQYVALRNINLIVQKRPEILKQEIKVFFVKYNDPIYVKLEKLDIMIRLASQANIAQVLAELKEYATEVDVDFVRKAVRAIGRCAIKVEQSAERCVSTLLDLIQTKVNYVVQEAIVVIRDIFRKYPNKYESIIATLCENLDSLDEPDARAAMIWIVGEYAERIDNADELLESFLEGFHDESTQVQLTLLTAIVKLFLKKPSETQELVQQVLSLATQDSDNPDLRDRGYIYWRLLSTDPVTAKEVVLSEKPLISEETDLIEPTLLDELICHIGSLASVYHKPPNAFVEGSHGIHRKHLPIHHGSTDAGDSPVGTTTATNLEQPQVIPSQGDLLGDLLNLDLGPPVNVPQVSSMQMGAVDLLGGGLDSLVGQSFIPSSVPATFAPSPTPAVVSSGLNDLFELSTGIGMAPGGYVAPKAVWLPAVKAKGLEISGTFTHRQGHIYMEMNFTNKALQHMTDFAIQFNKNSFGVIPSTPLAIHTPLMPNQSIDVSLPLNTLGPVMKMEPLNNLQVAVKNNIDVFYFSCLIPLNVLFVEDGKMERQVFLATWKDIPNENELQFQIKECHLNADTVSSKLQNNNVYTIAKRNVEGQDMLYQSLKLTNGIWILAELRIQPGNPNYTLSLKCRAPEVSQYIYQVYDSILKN
Beta-adrenergic receptor kinase 1 (Homo sapiens), sequence (P25098 whole entry, looked up): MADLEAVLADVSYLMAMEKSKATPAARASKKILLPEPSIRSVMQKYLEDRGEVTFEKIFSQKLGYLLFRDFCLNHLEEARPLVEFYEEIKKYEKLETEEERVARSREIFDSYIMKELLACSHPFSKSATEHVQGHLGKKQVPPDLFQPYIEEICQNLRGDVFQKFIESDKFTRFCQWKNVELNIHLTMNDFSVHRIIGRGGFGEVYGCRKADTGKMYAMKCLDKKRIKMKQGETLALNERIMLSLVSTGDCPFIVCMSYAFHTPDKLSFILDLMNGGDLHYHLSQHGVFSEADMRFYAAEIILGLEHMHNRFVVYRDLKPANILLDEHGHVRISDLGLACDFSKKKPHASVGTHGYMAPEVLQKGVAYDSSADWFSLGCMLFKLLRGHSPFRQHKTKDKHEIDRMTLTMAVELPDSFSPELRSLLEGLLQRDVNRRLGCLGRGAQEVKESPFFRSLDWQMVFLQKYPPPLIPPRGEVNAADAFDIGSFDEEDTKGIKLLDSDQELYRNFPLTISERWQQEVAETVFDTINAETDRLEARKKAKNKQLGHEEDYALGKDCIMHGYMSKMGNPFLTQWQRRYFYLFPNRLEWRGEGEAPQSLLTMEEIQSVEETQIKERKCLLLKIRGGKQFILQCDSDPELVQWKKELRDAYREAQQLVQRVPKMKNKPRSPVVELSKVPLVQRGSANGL

`CC#C[C@]1(O)CC[C@H]2[C@@H]3CCC4=CC(=O)CCC4=C3[C@@H](c3ccc(N(C)C)cc3)C[C@@]21C`: in [1], the percent of DMSO control GFP is 103% (inactive). Further, the GFP response vs DMSO is 103% (inactive) in test [2] and 87.3% (inactive) in test [4]. For the same molecule, the percent response of DMSO control in test [3] was 110% (inactive). Besides, the GFP response, % of DMSO in test [5] was 102% (inactive). Moreover, the double positive events in [6] came out at 56.3%. The vesicle binding response in test [6] is 187% (inactive). In addition, the figures for the inhibition in test [7], in test [10] and in [14] were -10.5% (inactive), 25.2% (inactive) and 3% (inactive), respectively. In addition, in test [8], the superoxide response (% of plate) was 94.9% (inactive). The aptamer binding inhibition in [9] is 9% (inactive). The response in test [11] was 0.03% (inactive). The binding (% of control) in [12] was 94.6% (inactive). In [13], the efflux inhibition (fraction of control) is -0.16 (inactive). For the same molecule, the differentiation response in [15] is -16.4% (inactive).

As for `CCOc1ccc(C(=O)/C=C/c2cc(OC)c(OC)c(OC)c2)cc1`, the percent of DMSO control GFP in [1] was 97.1% (inactive). The GFP response vs DMSO in test [2] and in test [4] was 105% (inactive) each time. Further, the percent response of DMSO control in [3] is 92% (inactive). For the same molecule, the GFP response, % of DMSO in test [5] is 89.4% (inactive). The molecule also yielded a double positive events in [6] of 54.7%. Also, in [6], the vesicle binding response is 209% (inactive). Also, the inhibition in test [7] is -0.24% (inactive); in [10] it was 4.7% (inactive); in test [14] it was 4% (inactive). Further, the superoxide response (% of plate) in test [8] is 91.6% (inactive). Also, in test [9], the aptamer binding inhibition was -3% (inactive). Also, in test [11], the response was 1.41% (inactive). Besides, the binding (% of control) in [12] is 104% (inactive). Also, in test [13], the efflux inhibition (fraction of control) is 0.25 (inactive). Besides, the differentiation response in [15] is 40.2% (inactive).

Turning to `COc1ccc2nc(Nc3nc(CSc4ccc(C)cc4)cc(=O)[nH]3)nc(C)c2c1`, in [1], the percent of DMSO control GFP was 99% (inactive). In addition, the values for the GFP response vs DMSO in test [2] and in [4] were 103% (inactive) and 90.3% (inactive), respectively. Also, in [3], the percent response of DMSO control was 98.8% (inactive). In addition, the GFP response, % of DMSO in test [5] was 104% (inactive). For the same molecule, the double positive events in [6] stood at 63.5%. Further, the vesicle binding response in test [6] was 217% (inactive). The inhibition in test [7] is 8.15% (inactive); in test [10], 8.24% (inactive); in test [14] it was 6% (inactive). Also, the superoxide response (% of plate) in test [8] is 104% (inactive). In test [9], the aptamer binding inhibition was 0% (inactive). In [11], the response was -0.97% (inactive). Also, the binding (% of control) in test [12] is 103% (inactive). Besides, the efflux inhibition (fraction of control) in [13] was -0.43 (inactive). For the same molecule, the differentiation response in [15] is -24.4% (inactive).

Consider `Cc1ncc([N+](=O)[O-])n1CC(C)O` (stereo not given), for which, in test [1], the percent of DMSO control GFP is 101% (inactive). The GFP response vs DMSO in test [2] was 103% (inactive); in [4], 99.4% (inactive). Besides, in test [3], the percent response of DMSO control was 103% (inactive). Moreover, the GFP response, % of DMSO in [5] is 97.3% (inactive). This molecule also returned a double positive events in [6] of 52.2%. Besides, the vesicle binding response in test [6] is 149% (inactive). Further, the inhibition is 8.15% (inactive) in test [7], -6.78% (inactive) in test [10] and 8% (inactive) in [14]. Also, the superoxide response (% of plate) in test [8] was 100% (inactive). The aptamer binding inhibition in [9] is 9% (inactive). In addition, the response in test [11] is -2.48% (inactive). Further, the binding (% of control) in [12] is 100% (inactive). The efflux inhibition (fraction of control) in test [13] is 0.14 (inactive). Besides, the differentiation response in test [15] was -9.89% (inactive).

In the case of `O=C(/C=C/c1ccc(Cl)cc1)NCCc1ccccc1`, the percent of DMSO control GFP in test [1] was 102% (inactive). In addition, the GFP response vs DMSO in test [2] is 92.8% (inactive); in [4] it was 97.4% (inactive). The percent response of DMSO control in [3] is 97.9% (inactive). In addition, the GFP response, % of DMSO in [5] was 97.5% (inactive). The double positive events in [6] turned out to be 54.1%. In addition, the vesicle binding response in [6] was 270% (inactive). For the same molecule, the figures for the inhibition in test [7], in [10] and in [14] were 2.56% (inactive), -7.53% (inactive) and 7% (inactive), respectively. Also, the superoxide response (% of plate) in test [8] is 106% (inactive). Besides, the aptamer binding inhibition in test [9] was -1% (inactive). Further, the response in test [11] is 2.01% (inactive). The binding (% of control) in test [12] was 98.2% (inactive). Also, the efflux inhibition (fraction of control) in test [13] was -0.09 (inactive). The differentiation response in test [15] is -5.05% (inactive).

For orientation: inhibition means the relative decrease from the control value, in per cent.
